Laboratory results taken from PubChem BioAssay.

target: Fibroblast growth factor 2 (Homo sapiens) (UniProt P09038); assay: FGF2 binders on small-molecule microarrays, primary screen, biochemical, small-molecule microarray, 635/667 nm fluorescence (AID 1133); conditions: small-molecule microarray binding, FGF2, fluorescence 635/667; higher = more signal
Sequence (P09038 whole entry, looked up): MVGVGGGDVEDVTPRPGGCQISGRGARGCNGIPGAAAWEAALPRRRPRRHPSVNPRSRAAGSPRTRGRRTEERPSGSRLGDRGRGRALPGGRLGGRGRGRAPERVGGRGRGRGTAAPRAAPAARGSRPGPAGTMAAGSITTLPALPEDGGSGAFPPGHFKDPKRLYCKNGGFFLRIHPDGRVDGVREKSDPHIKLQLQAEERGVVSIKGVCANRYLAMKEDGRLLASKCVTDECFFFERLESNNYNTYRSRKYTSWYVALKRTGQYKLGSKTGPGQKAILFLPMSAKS

Structure (SMILES) | composite z-score
COC(=O)[C@@]1(Cc2ccc(F)cc2)[C@H]2c3cc(C(=O)N(C)C)n(Cc4ccc(OC)c(OC)c4)c3C[C@H]2CN1C(=O)c1ccccc1 | -0.346
CCOC(=O)CCN1C(=O)[C@H]2[C@H]3[C@H](O)C=CC(=O)[C@@H]3CC[C@H]2C1=O | 0.49
C[C@H](c1ccccc1)N1C(=O)[C@H]2[C@@H]3C(=CC[C@H]2C1=O)C(=O)[C@H]1O[C@H]1[C@H]3O | 0.565
CS(=O)(=O)CCOC(=O)C1=CC(CCCO)=CC(c2cccs2)N(Cc2cccc(OC(F)(F)F)c2)C=C1C(=O)OCCS(C)(=O)=O (configuration not stated) | 0.202
O=C1[C@H]2[C@H]3[C@H](O)[C@H](O)CC(=NO[C@@H]4O[C@H](CO)[C@@H](O)[C@H](O)[C@H]4O)[C@H]3CC[C@H]2C(=O)N1Cc1ccc2c(c1)OCO2 | -0.654
Cc1cc2c(nc1C)CCCN2CC(C)ON=C1[C@H]2CCn3c(=O)n(-c4ccccc4)c(=O)n3[C@H]2[C@H](O)[C@@H]2O[C@H]12 (some centres not stated) | 0.56
Cc1cc(C)c(-c2cc([C@H](C)ON=C3[C@H]4CCn5c(=O)n(-c6ccccc6)c(=O)n5[C@H]4[C@H](O)[C@@H]4O[C@H]34)on2)c(C)c1 | 0.627
COc1ccc([Si](C)(C)[C@@H]2[C@@H](CCO)O[C@]3(C(=O)N(Cc4ccc(NC(C)=O)cc4)c4ccccc43)[C@H]2C)cc1 | 0.228
c1ccc(C2NCCc3c2[nH]c2ccccc32)cc1 (configuration not stated) | 0.737
CC(=O)C[C@H](O)[C@@H](NC(=O)OC(C)(C)C)C(C)C | -0.312
CO[C@H]1O[C@H](CO)[C@@H](OC(=O)Nc2ccc(C#N)cc2)[C@H](OC(=O)c2cc3ccccc3[nH]2)[C@H]1OC(=O)c1cc2ccccc2[nH]1 | 1.33
CO[C@@H]1COC(=O)[C@@H]2CCCN2C(=O)[C@@H](C)COC(=O)[C@H](COCc2ccccc2)NC(=O)CC=C[C@H]1C | 0.27
COc1ccc(O[C@H]2C=C[C@@H](c3ccccc3)O[C@@H]2COC(=O)CCC(C)=NO[C@H](C)c2cn([C@@H]3COC[C@H]3O)nn2)cc1 | 0.459
CC(CCC(=O)OC[C@H]1O[C@H](C#Cc2ccccc2)C=C[C@@H]1Oc1ccc(C)cc1)=NO[C@@H](C)c1cn([C@H](CO)Cc2ccccc2)nn1 | 0.61
CO[C@H]1COC(=O)[C@H](C)COC(=O)CC=C[C@@H](C)[C@H](OC)COC(=O)CC=C[C@@H]1C | 1.41
CCc1cccc(NC(=O)O[C@H]2[C@H](OC(=O)Nc3ccc4c(c3)OCO4)[C@@H](OC(=O)Nc3ccc4c(c3)OCO4)[C@@H](OC)O[C@@H]2CO)c1 | 0.528
CCOC(=O)C[C@H]1[C@H](OC(=O)c2cc3ccccc3oc2=O)[C@@H](NC(=O)c2ccc3ccccc3n2)c2cc(OCCCO)ccc2N1C(=O)c1ccccc1 | 1.23
CCN1C(=O)[C@H]2[C@H]3[C@H](O)[C@H](O)CC(=NOCC=C(C)CCC=C(C)C)[C@H]3CC[C@H]2C1=O | 1.51
O=C1[C@H]2[C@H]3[C@H](O)[C@H](O)CC(=NOCc4ccccc4)[C@@H]3CC[C@H]2C(=O)N1C1CCCCC1 | -0.45
CC(C)=CCCC(C)=CCON=C1[C@H]2CCn3c(=O)n(Cc4cc5c(cc4Cl)OCO5)c(=O)n3[C@H]2[C@H](O)[C@@H]2O[C@H]12 | 0.367
CCCNC(=O)OC[C@H]1O[C@H](CCON=C[C@@H](OC)[C@H](C)C=CCC(=O)OC)C=C[C@@H]1Oc1ccc(OC)cc1 | 0.109
COC(=O)[C@H](C)NC(=O)[C@@H](C)CO | 0.108
C=CCOC(=O)[C@H]1[C@@H]2C(=O)O[C@@H](c3ccccc3)[C@@H](c3ccccc3)N2[C@@H](c2ccc(OCCOC(=O)[C@H]3C[C@H]4C(=O)N5CCC[C@H]5C(=O)N4[C@H]3c3cccc(OCCO)c3)cc2)[C@]12C(=O)Nc1ccc(I)cc12 | 1.68
CCCCC(=C=CC[C@H](O)c1ccccc1OCCO)C[C@H](O)COCc1ccccc1 | 0.189
COc1ccc(-c2ccc3c(n2)CCCN3CC(O)CN2CCCc3nc(C)c(C)cc32)cc1 (configuration not stated) | 0.62
C[C@H]1Cc2c(-c3ccccc3)nc3c(c2CO1)CN(CCOc1ccccc1)CC3 | 1.08

system: not listed separately; assay: mitochondrial membrane potential change in A549 cells, profiling panel, cell-based, JC-1 fluorescence, basal, 24 h, 100 nL (AID 1138); conditions: higher = more signal;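 further: A549 lung adenocarcinoma cells under basal conditions with no added stimulus; test concentration not given here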

Structure (SMILES) | z-score
C=CC[C@@H]1C=C[C@H](ON=C2c3cc(OC)ccc3O[C@H](c3cccc(OC)c3)[C@H]2O)[C@@H](CO)O1 | -0.102
COCCOC(=O)N1C(=O)[C@@]2(c3cc(C#CCNC(N)=O)ccc31)[C@H](c1ccc(O)cc1)N1[C@H](c3ccccc3)[C@H](c3ccccc3)OC(=O)[C@H]1[C@@H]2C(=O)N1CCCCCCC1 | -1.18
CC(C)(C)N1C(=O)[C@H]2[C@H]3[C@H](O)[C@H](O)CC(=NOCc4ccccc4)[C@@H]3CC[C@H]2C1=O | 0.0533
O=C1C[C@]2(c3ccc([N+](=O)[O-])cc3)C(=O)N(CCN3CCOCC3)c3cc(CO)ccc3[C@H]2N1CC12CC3CC(CC(C3)C1)C2 | -0.869
CC[C@@H](c1ccccc1)n1c(=O)n2n(c1=O)[C@H]1[C@H](O)[C@@H]3O[C@@H]3C(=NOCC(C)C)[C@H]1CC2 | -0.492
O=C1[C@H]2[C@H]3[C@H](O)[C@H](O)CC(=NO[C@@H]4O[C@H](CO)[C@@H](O)[C@H](O)[C@H]4O)[C@@H]3CC[C@H]2C(=O)N1Cc1ccc2c(c1)OCO2 | -0.789
CC(C)=C1C(=O)C(c2ccccc2)=C2CN3C(=O)N(CCc4ccccc4)C(=O)[C@]3(Cc3ccc(F)cc3)[C@H]21 | 1.27
CO[C@@H]1COC(=O)CCC[C@@H](C)[C@H](OC)COC(=O)[C@H](Cc2ccccc2)NC(=O)CC=C[C@H]1C | -0.972
Cc1ccc(F)cc1S(=O)(=O)N[C@@H]1CCN(Cc2ccc(CC(C)C)cc2)C1 | -0.391
CC(C)[Si]1(C(C)C)O[C@@H](c2ccccc2)c2cc(C3CC3)nc(-c3ccccc3)c21 | -0.271
COC(=O)[C@@]1(Cc2ccc(F)cc2)[C@H]2c3cc(C(=O)N(C)C)n(Cc4ccc(OC)c(OC)c4)c3C[C@H]2CN1C(=O)c1ccccc1 | 0.362
CCOC(=O)CCN1C(=O)[C@H]2[C@H]3[C@H](O)C=CC(=O)[C@@H]3CC[C@H]2C1=O | 0.0322
C[C@H](c1ccccc1)N1C(=O)[C@H]2[C@@H]3C(=CC[C@H]2C1=O)C(=O)[C@H]1O[C@H]1[C@H]3O | -0.732
CS(=O)(=O)CCOC(=O)C1=CC(CCCO)=CC(c2cccs2)N(Cc2cccc(OC(F)(F)F)c2)C=C1C(=O)OCCS(C)(=O)=O (configuration not stated) | 1.64
O=C1[C@H]2[C@H]3[C@H](O)[C@H](O)CC(=NO[C@@H]4O[C@H](CO)[C@@H](O)[C@H](O)[C@H]4O)[C@H]3CC[C@H]2C(=O)N1Cc1ccc2c(c1)OCO2 | 0.531
Cc1cc2c(nc1C)CCCN2CC(C)ON=C1[C@H]2CCn3c(=O)n(-c4ccccc4)c(=O)n3[C@H]2[C@H](O)[C@@H]2O[C@H]12 (some centres not stated) | -0.562
Cc1cc(C)c(-c2cc([C@H](C)ON=C3[C@H]4CCn5c(=O)n(-c6ccccc6)c(=O)n5[C@H]4[C@H](O)[C@@H]4O[C@H]34)on2)c(C)c1 | 1.32
COc1ccc([Si](C)(C)[C@@H]2[C@@H](CCO)O[C@]3(C(=O)N(Cc4ccc(NC(C)=O)cc4)c4ccccc43)[C@H]2C)cc1 | -0.898

Structure (SMILES) | z-score
c1ccc(C2NCCc3c2[nH]c2ccccc32)cc1 (configuration not stated) | -0.104
CC(=O)C[C@H](O)[C@@H](NC(=O)OC(C)(C)C)C(C)C | -0.824
CO[C@H]1O[C@H](CO)[C@@H](OC(=O)Nc2ccc(C#N)cc2)[C@H](OC(=O)c2cc3ccccc3[nH]2)[C@H]1OC(=O)c1cc2ccccc2[nH]1 | 0.71
CO[C@@H]1COC(=O)[C@@H]2CCCN2C(=O)[C@@H](C)COC(=O)[C@H](COCc2ccccc2)NC(=O)CC=C[C@H]1C | -0.714
COc1ccc(O[C@H]2C=C[C@@H](c3ccccc3)O[C@@H]2COC(=O)CCC(C)=NO[C@H](C)c2cn([C@@H]3COC[C@H]3O)nn2)cc1 | -1.56
CC(CCC(=O)OC[C@H]1O[C@H](C#Cc2ccccc2)C=C[C@@H]1Oc1ccc(C)cc1)=NO[C@@H](C)c1cn([C@H](CO)Cc2ccccc2)nn1 | -0.97
CO[C@H]1COC(=O)[C@H](C)COC(=O)CC=C[C@@H](C)[C@H](OC)COC(=O)CC=C[C@@H]1C | 1.11
CCc1cccc(NC(=O)O[C@H]2[C@H](OC(=O)Nc3ccc4c(c3)OCO4)[C@@H](OC(=O)Nc3ccc4c(c3)OCO4)[C@@H](OC)O[C@@H]2CO)c1 | -0.321
CCOC(=O)C[C@H]1[C@H](OC(=O)c2cc3ccccc3oc2=O)[C@@H](NC(=O)c2ccc3ccccc3n2)c2cc(OCCCO)ccc2N1C(=O)c1ccccc1 | -0.837
CCN1C(=O)[C@H]2[C@H]3[C@H](O)[C@H](O)CC(=NOCC=C(C)CCC=C(C)C)[C@H]3CC[C@H]2C1=O | -0.298
O=C1[C@H]2[C@H]3[C@H](O)[C@H](O)CC(=NOCc4ccccc4)[C@@H]3CC[C@H]2C(=O)N1C1CCCCC1 | -0.134
CC(C)=CCCC(C)=CCON=C1[C@H]2CCn3c(=O)n(Cc4cc5c(cc4Cl)OCO5)c(=O)n3[C@H]2[C@H](O)[C@@H]2O[C@H]12 | -0.939
CCCNC(=O)OC[C@H]1O[C@H](CCON=C[C@@H](OC)[C@H](C)C=CCC(=O)OC)C=C[C@@H]1Oc1ccc(OC)cc1 | 0.139
COC(=O)[C@H](C)NC(=O)[C@@H](C)CO | -1.08
C=CCOC(=O)[C@H]1[C@@H]2C(=O)O[C@@H](c3ccccc3)[C@@H](c3ccccc3)N2[C@@H](c2ccc(OCCOC(=O)[C@H]3C[C@H]4C(=O)N5CCC[C@H]5C(=O)N4[C@H]3c3cccc(OCCO)c3)cc2)[C@]12C(=O)Nc1ccc(I)cc12 | 0.445
CCCCC(=C=CC[C@H](O)c1ccccc1OCCO)C[C@H](O)COCc1ccccc1 | 0.544
COc1ccc(-c2ccc3c(n2)CCCN3CC(O)CN2CCCc3nc(C)c(C)cc32)cc1 (configuration not stated) | 1.7
C[C@H]1Cc2c(-c3ccccc3)nc3c(c2CO1)CN(CCOc1ccccc1)CC3 | 3.24
